Source: PubChem
Compounds with a hit are over-represented: about 3.8% of the library has one in this group of screens.
Nrf2 block: blocks Nrf2 signaling; A549 ARE-Fluc reporter, luciferase luminescence, 18-24 h; Potency, µM (doses to about 46 µM), for the others: top-dose activity change, negative = inhibition, most hits filed as inhibitors; 360,000 tested, 2.1% active; further: on the % scale 0 is the no-effect control and ±100 the full control effect; nearly all actives have a fitted effect of over 60% in size
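Two sequential reads on A549 ARE_Fluc cells exposed to compound for 18-24 h: a CellTiter-Fluor fluorescence read for viability, then a luciferase luminescence read for Nrf2/ARE activity.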
HepG2 tox: counter-screen for TGF-b inhibitors: cytotoxicity in HepG2 cells; HepG2 CAGA-GFP viability, ATP luminescence, 18 h; Potency, µM (series often up to 46.1 µM), for inactives: at the top dose activity change, negative = cytotoxicity, hits mostly cytotoxic; 410,000 tested, 0.76% active; AID 588856
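HepG2 CAGA-GFP cells (1000/well, DMEM with 1% FBS) received compound, then TGF-beta at 500 pg/mL final, and were incubated 18 hours at 37 degrees C. Viability was read by CellTiter-Glo luminescence. Media-only wells were set as complete cell-killing and DMSO as no toxicity.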
ATXN2 expr inh: reduces ATXN2 reporter expression in HEK-293 cells. 360,000 tested, 0.72% active. AID 1745845. Potency, µM (series often up to 57 µM), without a hit: at the highest dose activity change, negative = inhibition, actives largely listed as inhibitors. HEK-293 ATXN2-luciferase reporter, luminescence, 24 h; further: on the % scale 0 is the no-effect control and ±100 the full control effect; nearly all actives have a fitted effect of over 55% in size
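qHTS (up to 57 uM final) was run with 24 h compound exposure of reporter cells at 37 °C. Each well was multiplexed: SteadyGlo luminescence measured ATXN2-luciferase expression after a fluorogenic Gly-Phe-AFC viability readout (25 uM final).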
TGFb SMAD3 inh: inhibitors of TGF-b signaling; 410,000 tested, 1.2% active; Potency, µM (titrated, usually from 46.1 µM), for the others: top-dose activity, negative = inhibition, actives largely listed as inhibitors; HepG2 CAGA-GFP TGF-b/SMAD3 reporter, GFP fluorescence, 18 h; TGF-beta stimulated, 500 pg/mL final; further: on the % scale 0 is the no-effect control and ±100 the full control effect; nearly all actives have a fitted effect of over 65% in size
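Cell-based qHTS in HEPG2 carrying a CAGA-GFP Smad reporter; compounds added before 500 pg/mL final TGF-beta, 18 h incubation at 37 degrees C, GFP fluorescence quantified per cell by imaging cytometry.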
A549 viability: counter-screen for Nrf2 inhibitors: cytotoxicity in A549 cells. A549 ARE-Fluc cells, CellTiter-Fluor viability, 18-24 h. Potency, µM (top dose mostly 46 µM), for the others: top-dose activity change, negative = cytotoxicity, most hits filed as inhibitors. 390,000 tested, 0.16% active. AID 504648; further: on the % scale 0 is the no-effect control and ±100 the full control effect
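Cytotoxicity counterscreen: CellTiter-Fluor fluorescence was measured in A549 ARE_Fluc cells after 18-24 h of compound exposure in a concentration series. The subsequent BugLite luminescent read reports ARE-luciferase activity.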
S2 tox: reduces viability in counter-screen for ATXN expression inhibitors; S2 cells (HEK-293 line with an ATXN2-luciferase reporter) viability, CellTiter-Fluor protease fluorescence, 24 h; Potency, µM (highest dose often 56.7 µM), usual class: cytotoxic; 400,000 tested, 0.49% active; AID 651635; further: nearly all actives have a fitted effect of over 40% in size
Active calls of the source: *; i = inactive; ? = inconclusive; nt = no result given; [ ] = dose if it differs, or a comment. The call rests on the fitted dose curve; in most records, active means well fitted curve in the direction sought with a large enough effect; inconclusive means small, poorly fitted or top-dose-only effect, or another doubt; inactive means no such curve, though single readings can be large; an effect the other way counts as inactive or inconclusive. Potency means the concentration at half of the fitted maximal effect.

SMILES	Nrf2 block	HepG2 tox	ATXN2 expr inh	TGFb SMAD3 inh	A549 viability	S2 tox
O=C(c1ccc2c(=O)n3c(nc2c1)CCCCC3)N1CCCCC1	2.2%	6.3%	14.4%	-0.2%	-1.9%	i
CN(C)CCCNc1ncnc2c1cnn2-c1ccccc1	13.5%	-14.9%	5.2%	-14.1%	20.9%	i
COc1ccccc1C(=O)N1CCN(c2nc3cc(C)c(C)cc3cc2C#N)CC1	23.1µM*	-6.1%	?	?	-25.5%	i
COc1ccc(N2CCN(C(=O)COC(=O)CCOc3ccc(C)cc3)CC2)cc1	0.4%	-4.6%	1.3%	5.3%	1.3%	i
CCN(C(=O)c1cc2c(s1)-c1c(C)cccc1OC2)c1cc(C)ccc1C	?	-28.5%	-15.2%	11.2µM*	0.3%	i
C[C@@]12CC(=O)NC1N(C(=O)c1cccc(C(F)(F)F)c1)C(c1ccccc1OC(=O)c1cccc(C(F)(F)F)c1)C2 (stereo partly specified)	-26.8%	-40.1%	-7.7%	12.6µM*	-20.5%	?
CC(C)c1ccc(NC(=O)Nc2nc(C(N)COCc3ccccc3)cs2)cc1 (stereo unspecified)	nt	10µM*	?	11.2µM*	nt	?
C[C@H](NC(=O)c1sccc1OCc1ccc(Cl)cc1)c1ccccc1	nt	nt	21.7µM*	nt	nt	nt
COc1ccccc1N=c1oc2cc(O)ccc2cc1C(N)=O	?	10µM*	-4.8%	23.9%	16.9%	nt
CC(C)C[C@@H](CN1CCC[C@@H]1CN1C(=O)C(=O)NC[C@@H]1Cc1ccccc1)N1C[C@H](Cc2ccccc2)N(CC2CCCCC2)C(=O)C1=O	nt	nt	?	nt	nt	22.4µM*
O=C(CCc1ccccc1)NC(NC(=S)Nc1ccc(Br)cc1)C(Cl)(Cl)Cl (stereo unspecified)	9.2µM*	-47.1%	?	?	?	i
CC(C)C[C@H]1CN([C@@H](CC(C)C)CN2CCC[C@@H]2CN2C(=O)C(=O)NC[C@@H]2Cc2ccccc2)C(=O)C(=O)N1CC1CCCCC1	2.5%	-37.8%	-33.7%	17.8µM*	-16.7%	?
Cc1ccccc1CN1CCC(n2nccc2NC(=O)CCCc2ccccc2)CC1	8.7%	17.8µM*	nt	-0.8%	-1.8%	i
Cc1ccccc1Cc1c(C)nc2c(-c3ccccc3)c(C)[nH]n2c1=O	18.4µM*	-42.7%	?	?	?	?
CCOC(=O)c1nc(N2CCN(C(=O)OCC)CC2)c2c3c(sc2n1)CCCC3	25.9µM*	-72.0%	-12.0%	-2.9%	-6.8%	i
CCc1ccc(S(=O)(=O)/N=C2/C=C(Sc3ncn[nH]3)C(=O)c3ccccc32)cc1	-26.8%	2µM*	15.8µM*	1.41µM*	?	?
O=C(Nc1cc(Cl)cc(Cl)c1)N1CCN(C(=O)C2CCCO2)CC1 (stereo unspecified)	16.4µM*	13.9%	3.3%	0.0%	5.8%	i
COc1ccccc1C(=O)N1CCN(c2nc3cc(C)cc(C)c3cc2C#N)CC1	nt	-3.8%	-20.2%	-2.2%	nt	i
CCN(CC)C(=O)[C@H]1C[C@H](CC(=O)NCc2ccc(OC)c(OC)c2)C(=O)N2CCc3c([nH]c4cc(-c5ccco5)ccc34)[C@]12C	?	-56.5%	?	12.6µM*	-8.2%	?
Cc1cccc(N2CCN(S(=O)(=O)c3cc(-c4cc(C)no4)ccc3C)CC2C)c1 (stereo unspecified)	7.31µM*	-35.4%	-23.5%	-2.8%	-11.8%	i
Nc1nc(NCc2ccc(F)cc2)c2[nH]cnc2n1	20.5%	-5.2%	nt	-23.1%	10.0%	nt
COc1ccc(N2CCN(C(CNC(=O)c3c(F)cccc3F)c3ccc4c(c3)OCO4)CC2)cc1 (stereo unspecified)	nt	-6.9%	2.0%	-0.6%	-12.3%	i
CCCCNc1nc(NCc2ccccc2)nc2ccccc12	nt	nt	22.4µM*	nt	nt	31.6µM*
Cc1ccccc1C(=O)NNC(=S)NC(=O)c1cccs1	14.6µM*	-25.2%	nt	?	?	i
COCCn1c(C)cc(C(=O)CSc2nnnn2C2CCCC2)c1C	?	-6.4%	14.1µM*	-19.2%	-0.4%	i
SMILES	Nrf2 block	HepG2 tox	ATXN2 expr inh	TGFb SMAD3 inh	A549 viability	S2 tox
COc1ccccc1Cn1c(=S)[nH]c2cc(C(=O)N3CCN(c4ccccc4OC)CC3)ccc2c1=O	0.3%	13.4%	nt	0.1%	5.5%	i
CN(C)CCN(C(=O)c1ccc2c(c1)OCCO2)c1nc2ccc(Cl)cc2s1	1.7%	-5.1%	-3.1%	3.9%	3.7%	i
CC1(C)CC(NCc2ccc3c(c2)OCO3)CCO1 (stereo unspecified)	13.7%	-3.4%	8.2%	0.1%	1.9%	i
CC(=NNC(=S)Nc1cccc(Cl)c1)c1ccccn1	?	-47.9%	?	?	-24.7%	?
Cc1cccc(NS(=O)(=O)c2ccc3c(c2)CCN3C(=O)C2CCC2)c1	14.6µM*	-17.7%	?	?	-17.3%	?
O=C(CSc1cccc[n+]1[O-])Nc1c(Br)cc([N+](=O)[O-])cc1Br	-21.5%	-3.9%	-7.7%[11.3 µM]	-18.2%	5.1%	i
O=c1cc(-c2ccco2)oc2c1ccc1ccccc12	-15.8%	-77.0%	-8.8%	18.7%	5.6%	i
S=C(NCC1CCCO1)N1CCN(c2cccc(Cl)c2)CC1 (stereo unspecified)	20.6µM*	-16.2%	nt	-15.0%	-1.4%	i
CCc1ccc(-c2csc(NC(=O)c3cccnc3)n2)cc1	14.6µM*	-3.5%	2.8%	-6.7%	-9.4%	i
CCCc1nc2c(C)cc(Br)cn2c1Cc1ccccc1C(F)(F)F	nt	10µM*	?	?	nt	?
COc1ccc(/C=N/Nc2cc(C)nc(NS(=O)(=O)c3ccc(C)cc3)n2)cc1	?	-46.4%	-3.6%	12.6µM*	-8.1%	i
CCOC(=O)N1C(=O)C2(CCCCC2)N(c2ccccc2Cl)C1=S	-24.4%	-31.8%	-23.2%	-47.1%	0.5%	i
CCOc1ccccc1CNc1ccc(O)cc1	-21.7%	-77.8%	2.9%[11.3 µM]	15.8µM*	-8.7%	?
Cc1ccc(N(Cc2cc(=O)[nH]c3ccccc23)C(=O)CCl)c(C)c1	?	22.4µM*	?	17.8µM*	-6.9%	?
C=CCNC(=O)c1sccc1Oc1ccc(F)cc1[N+](=O)[O-]	-11.8%	0.9%	-11.1%	-7.5%	4.1%	i
C#CCN(Cc1ccc(OC)cc1)S(=O)(=O)C=C	nt	14.5%	nt	-21.9%	nt	nt
